From PubChem BioAssay
Rows were chosen to be rich in hits. Some 1.6% of all compounds tested hit in one or more screens of this group.
IMPase Li cell: cell-permeable IMPase inhibitors with lithium potentiation; CHO-M1 cells, IP1 TR-FRET (IP-One), carbachol + lithium; Potency, µM (top dose mostly 59.4 µM), inactives show at the highest dose activity, negative = IMPase inhibition, most hits filed as inhibitors; 0.35% of 210,000 active; AID 1457;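 also: IP1 builds up when IMPase is blocked and the TR-FRET signal falls; potency is read from the fitted curve at half-maximal effect; plate controls were basal vehicle for no effect and high inhibitor control for full effect; nearly all actives have a fitted effect of over 50% in size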
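Test compounds were applied to CHO-M1 cells previously cultured for 16–30 h at 2000 per well. A small lithium amount accompanied them; after 30 min at 37C, IP1 was quantified by TR-FRET.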
Lamin A splicing: changes lamin A minigene splicing in HeLa cells | HeLa LMNA splicing GFP/RFP minigene ratio, 48 h | Potency, µM (top dose mostly 46.1 µM), for inactives: at the highest dose ratio change, negative = inhibition, usual class: inhibitors | 0.01% of 200,000 active | AID 1487; active = well fitted inhibition curve with a large enough effect in the signal ratio, with a control signal flat, not every such curve was filed as active; inconclusive = small, poorly fitted or top-dose-only effect, or effect the other way, or a change in a side signal; the % refers to the signal ratio; also: potency is read from the fitted curve at half-maximal effect; % is scaled to controls: 0 for no effect and ±100 for the full control effect
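S3 HeLa cells stably expressing lamin A-EGFP splicing minigene plus DsRed2, 600 cells/well, 48 h compound exposure at 37C. Laser-scanning cytometry; analysed as GFP (500-530 nm)/RFP (575-640 nm) total intensity ratio; 0.5% DMSO vehicle.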
NPSR antag: blocks cAMP signaling of the human neuropeptide S receptor | Potency, µM (top dose mostly 38.3 µM), inactives show at the highest dose activity change, negative = inhibition, actives largely listed as inhibitors | 1% of 220,000 active | Q6W5P4 | CHO-NPSR cells, cAMP TR-FRET, antagonist mode; also: potency is read from the fitted curve at half-maximal effect; % is scaled to controls: 0 for no effect and ±100 for the full control effect; nearly all actives have a fitted effect of over 50% in size
Target sequence (Q6W5P4 whole entry, looked up): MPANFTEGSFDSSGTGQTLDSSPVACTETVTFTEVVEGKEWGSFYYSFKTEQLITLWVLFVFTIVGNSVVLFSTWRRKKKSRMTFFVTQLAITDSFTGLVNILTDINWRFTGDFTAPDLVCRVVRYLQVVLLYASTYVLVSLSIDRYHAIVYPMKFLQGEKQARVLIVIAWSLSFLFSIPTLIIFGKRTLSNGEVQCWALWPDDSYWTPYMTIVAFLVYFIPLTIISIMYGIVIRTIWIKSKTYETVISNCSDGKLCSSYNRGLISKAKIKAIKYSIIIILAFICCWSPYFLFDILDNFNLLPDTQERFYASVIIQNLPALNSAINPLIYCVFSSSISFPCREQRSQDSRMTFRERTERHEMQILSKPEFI
HttQ103 aggreg: reduces HttQ103-GFP aggregates in PC12 cells | PC12 HttQ103-GFP aggregates, Acumen cytometry, 40 h | Potency, µM (series often up to 46.1 µM), inactives show at the highest dose activity change, negative = inhibition, most hits filed as inhibitors | 1.1% of 220,000 active | AID 1688; also: potency is read from the fitted curve at half-maximal effect; % is scaled to controls: 0 for no effect and ±100 for the full control effect; nearly all actives have a fitted effect of over 60% in size
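Using laser scanning cytometry, GFP-positive aggregates were counted after lysis of PC12 cells induced with 100 nM tebufenozide to express HTT exon 1 Q103–GFP. Compounds were tested in titration.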
IMPase inh: IMPase inhibition in cells; P97697; CHO-M1 cells, IP1 accumulation, HTRF TR-FRET ratio; inhibition (IP1 accumulation), % at 46.1 µM; 120,000 tested, under 10 active; AID 901; active = well fitted curve in the direction sought with a large enough effect in the signal ratio, not every such curve was filed as active; inconclusive = small, poorly fitted or top-dose-only effect, or a change in a side signal; inactive = no such curve, though single readings can be large or run the other way; the % refers to the signal ratio;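 also: cells stimulated with carbachol in lithium chloride buffer; plate controls were DMSO basal wells for no effect and reference inhibitor wells for full effect; higher means more IMPase inhibition seen as more IP1 and lower FRET ratio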
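The IP-One HTRF competitive assay in carbachol-stimulated CHO-M1 cells quantifies cellular IP1. Compounds spanned up to 46 uM final, and activity is expressed as AC50 from concentration-response fits of the ratio and donor data.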
HTT cytoprotect: cytoprotection in Huntington HTT-Q103 PC12 cell model; PC12 HTT-Q103 induced, cytoprotection, ATP luminescence, 40 h; 0.14% of 230,000 active; Potency, µM (titrated, usually from 56.4 µM), without a hit: cytoprotection (ATP increase), most hits filed as activators; AID 1471; also: potency is read from the fitted curve at half-maximal effect; % of control where 0% means no effect; nearly all actives have a fitted effect of over 45% in size
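Readout: ATPlite luminescence (ATP level). Model: stable PC12, inducible Htt exon1 Q103-GFP. Inducer: tebufenozide, 100 nM final. Compounds: dose series. No G418 in medium.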
* hit, by the source's call; ? = inconclusive; . = not tested or not shown; [ ] = another dose, or the depositor's remark. Unless noted, calls follow the shape of the dose curve; as a rule, active = well fitted curve in the direction sought with a large enough effect; inconclusive = small, poorly fitted or top-dose-only effect, or another doubt; inactive = no such curve, though single readings can be large; an effect the other way counts as inactive or inconclusive.

SMILES	IMPase Li cell	Lamin A splicing	NPSR antag	HttQ103 aggreg	IMPase inh	HTT cytoprotect
CN(c1cccc(NC(=O)c2ccc(N(C)S(=O)(=O)c3ccccc3)cc2)c1)S(C)(=O)=O	20.9%	?	-56.0%	?	.	18.8%[10 µM]
CC1(C)CC2C1CCC1(C)OC1CCC2(C)O (stereo not given)	6.6%	-9.5%	.	.	.	.
COc1cccc(NC(=O)c2ccccc2NS(C)(=O)=O)c1	13.7%[38.3 µM]	-7.5%	-12.4%[46.1 µM]	-14.7%	2.6	11.7%[10 µM]
CC(C)c1ccc(NC(=O)CSC2=Nc3ccccc3C3=NC(CC(=O)NCc4ccc(F)cc4)C(=O)N23)cc1 (stereo not given)	.	-20.7%[46 µM]	.	.	.	.
CC(=O)C1=C(c2ccccc2)N(C(C)=O)n2c(nnc2C2CCCCC2)S1	.	-13.4%[46 µM]	.	.	.	.
O=C(NC(Nc1nc2ccc([N+](=O)[O-])cc2s1)(C(F)(F)F)C(F)(F)F)c1ccccc1Cl	22.2%	?	7.94µM*	0.316µM*	14.8	-60.9%[10 µM]
CCOc1ccc(C(=O)N/N=C(/C)C2C(=O)c3ccccc3C2=O)cc1	-3.4%	-5.1%	-11.2%	10µM*	.	9.9%[10 µM]
CCOc1ccc(OCC)c(NC(=O)c2ccc(CNc3c(N4CCOCC4)c(=O)c3=O)cc2)c1	14.3%[38.3 µM]	-14.0%	-11.9%[46.1 µM]	?	0.6	3.16µM*
CCc1c(C)nc2ncnn2c1Nc1ccc(C(C)=O)cc1	47.8%[38.3 µM]	-5.4%	-11.3%[46.1 µM]	6.5%	-2.9	2.8%
C/C(=C(/CCO)SS/C(CCO)=C(\C)N(C=O)Cc1cnc(C)nc1N)N(C=O)Cc1cnc(C)nc1N	.	.	.	15.2%	.	3.7%
O=S(=O)(Nc1nc2c(s1)CCCC2)c1ccc2ccccc2c1	20.2%[38.3 µM]	?	2.4%[46.1 µM]	11.2µM*	2.3	13.9%
CC[C@@H](c1ccccc1)n1c(=O)n2n(c1=O)[C@H]1[C@H](O)[C@H]3O[C@@H]3/C(=N/OCc3ccccc3)[C@@H]1CC2	.	.	.	.	.	11.4%[10 µM]
CC/C=C1/OC(=O)c2ccccc21	-14.0%	.	.	.	.	-10.6%
O=C(Nc1nnc(C(F)(F)F)s1)C1COc2ccccc2O1 (stereo not given)	13.1%[38.3 µM]	?	-1.7%[46.1 µM]	25.1µM*	-0.4	-23.3%
CCCC=O	6.6%	.	.	.	.	-5.4%
CC(=C/c1ccccc1)/C=N/n1c(-c2ccncc2)n[nH]c1=S	25.1%	-24.6%[46 µM]	-28.7%	2µM*	.	-44.2%
Cc1ccc(/C=N/NC(=O)Cn2cncn2)cc1	3.4%	.	16.4%	-4.7%	.	-23.2%
Cc1ccc(S(=O)(=O)N2CCN(c3ccnc4cc(Cl)ccc34)CC2)cc1	15.1%	.	?	15.8µM*	.	-99.2%
CCOC(=O)c1cc(-c2ccc(F)cc2)n(CCC(=O)NCc2ccccc2OC)c1C	.	18.6%[46 µM]	.	.	.	.
COc1ccccc1-[n+]1c(C)cc(/C=C2\Sc3ccccc3N2C)cc1C	.	.	6.31µM*	0.891µM*	.	-80.4%[10 µM]
Cc1nc(N2CCCC2)c2c(C(=O)N3CCN(c4cccc(C)c4C)CC3)c(C)oc2n1	.	6.0%[46 µM]	.	.	.	.
O=S(=O)(Nc1ccc(Cc2ccncc2)cc1)c1ccc(Cl)c(Cl)c1	29.2%[38.3 µM]	16.7%	-29.5%[46.1 µM]	11.2µM*	18.7	-60.0%
Brc1ccc(C2=Nn3c(Cn4nnc5ccccc54)nnc3SC2)cc1	.	.	24.8%	-18.9%[9.22 µM]	.	0.4%[10 µM]
O=C(O)/C=C/C(O)c1ccc(Cl)cc1 (stereo not given)	-7.8%	-17.3%	-3.8%[46.1 µM]	.	.	3.16µM*
COC(=O)CCCNC(=O)c1ccc2[nH]c(C)c(C)c2c1	6.9%	?	-3.1%	1.26µM*	.	-10.6%
CN(C)CCCNC(=O)/C(=C\c1ccc(-c2cccc([N+](=O)[O-])c2)o1)NC(=O)c1ccccc1	18.9%	.	-44.7%	.	.	.
Cc1ccc(F)c(C2C3C=CCC(c4cccc(-c5ccc(N(C)C)cc5)c4)C3C(=O)N2Cc2ccccc2)c1 (stereo not given)	.	.	-39.1%	3.16µM*	.	-37.6%[10 µM]
Cn1c(=O)n(CC(=O)N2CCN(c3nnc(-c4ccccc4)c4ccccc34)CC2)c2ccccc21	-2.6%[38.3 µM]	?	-17.3%[46.1 µM]	14.1µM*	-0.5	-17.4%[10 µM]
